# This is part of a sample that, as a whole, favours compounds with a hit. Of some 83,000 tested, about 20% had one in any assay.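 How to read the values: 0–100, growth inhibition (40 = 60% inhibited); 0, no net growth; -100 to 0, cell death (-40 = 40% of starting cells died; -100 = all dead).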 Values without a mark were called inactive. The source made the active and inactive calls. The calls were made as follows: active = growth percent below 10; inactive = the rest.
# Key:
# Assay in all cases: NCI-60 one-dose screen, 48 h (100 = growth as untreated, 0 = no growth, -100 = all killed)
# Settings in all cases: 10 µM unless noted
# [1] = test system: HCT-15 colon
# [2] = test system: HT29 colon
# [3] = test system: SNB-75 CNS
# [4] = test system: SNB-19 CNS
# [5] = test system: U251 CNS
# [6] = test system: PC-3 prostate
# [7] = test system: SK-MEL-5 melanoma
# [8] = test system: UACC-62 melanoma
# [9] = test system: LOX IMVI melanoma
# [10] = test system: SK-MEL-28 melanoma
# [11] = test system: SK-MEL-2 melanoma
# [12] = test system: EKVX NSCLC
# [13] = test system: SN12C renal
# [14] = test system: UO-31 renal
# [15] = test system: TK-10 renal
# [16] = test system: ACHN renal
# [17] = test system: CAKI-1 renal
# [18] = test system: A498 renal
# [19] = test system: CCRF-CEM leukemia
# [20] = test system: MOLT-4 leukemia
Compound,growth [1],growth [2],growth [3],growth [4],growth [5],growth [6],growth [7],growth [8],growth [9],growth [10],growth [11],growth [12],growth [13],growth [14],growth [15],growth [16],growth [17],growth [18],growth [19],growth [20]
C#CCn1cccc1CNc1ccc(OC)cc1,-79.2% (active),-50.4% (active),-79.9% (active),-90.1% (active),-74.6% (active),-93.3% (active),-6.24% (active),-91.7% (active),-84.8% (active),-48.9% (active),-14.1% (active),-83% (active),-84.3% (active),-95.4% (active),-77.7% (active),-95% (active),-87.6% (active),53.8%,-43.6% (active),-29.5% (active)
O=S(=O)(Oc1ccc(-c2nnc(Nc3ccccc3)s2)cc1)C(F)(F)C(F)(F)C(F)(F)C(F)(F)C(F)(F)C(F)(F)F,98.7%,109%,99.9%,101%,107%,110%,108%,90.8%,99.8%,105%,106%,99.1%,98.7%,98.2%,109%,103%,92.7%,99.5%,102%,-29.1% (active)
Cc1ccc(-n2cc(/C=N/NC(=O)c3ccncc3)c(-c3ccc(S(C)(=O)=O)cc3)n2)cc1,37%,76.6%,95.7%,89.9%,97.5%,81.5%,94.5%,76.9%,74%,93.4%,97.7%,95.2%,89.4%,80.4%,118%,98%,90.2%,88.2%,84%,70.4%
N=c1c2cc(-c3ccccc3)oc2ncn1/N=C/c1ccc(Br)cc1,57.9%,102%,58%,74.9%,45.9%,75.3%,97.1%,90.4%,45.3%,77.8%,104%,79.4%,60%,85.4%,111%,19.3%,88.5%,80.4%,68.7%,85%
COc1ccc(NC(=O)CSc2nnc(-c3ccc4nc(-c5ccccc5)[nH]c4c3)o2)cc1,92.2%,108%,101%,102%,102%,105%,85.9%,95%,101%,99.7%,105%,94%,96%,85.7%,121%,102%,101%,98%,91.6%,83.5%
c1cn2c(ccc3nc(-c4cn[nH]c4)c4c(c32)CCCC4)n1,35.1%,62.4%,40.5%,75.5%,56.1%,48.3%,87.6%,33.5%,79%,66%,-5.11% (active),90.2%,59.2%,23%,30.8%,26.4%,16.5%,-4.01% (active),81.2%,83.4%
NC(=O)c1c(NC(=O)c2ccc(F)cc2F)sc2c1CCC(=O)C2,11.8%,59.8%,66.8%,59.3%,32.4%,16.3%,64.6%,22.6%,22.6%,37%,102%,73.6%,72.9%,29.3%,61.9%,7.96% (active),33.9%,100%,18.3%,40.6%
NC(N)=Nc1ccc(Oc2cccc(Nc3ccc(Cl)c(C(F)(F)F)c3)c2)cc1,79.5%,49%,47.4%,24.8%,-27.6% (active),28.3%,43.9%,40.1%,-62.4% (active),67.7%,83.7%,36.1%,27.1%,76.2%,82.6%,74%,39.8%,36.7%,17.5%,17.8%
NS(=O)(=O)c1ccc(Nc2cc(-c3ccccc3)nc(SCC(=O)c3ccccc3)n2)cc1,99.4%,106%,91.6%,91.7%,100%,98.4%,98.6%,91.1%,97.8%,104%,105%,97.9%,96%,86%,129%,105%,90%,94.9%,98.3%,105%
N=c1c2cc(-c3ccccc3)oc2ncn1/N=C/c1ccc(Cl)cc1,56.8%,98.7%,88.7%,86.5%,66.4%,82.2%,91.2%,90.6%,63.3%,82.9%,101%,84.7%,62.6%,94%,112%,34.3%,97.7%,99.7%,71.2%,88.2%
FC(F)(F)c1cc(Nc2cccc(Oc3ccc(NC4=NCCN4)nc3)c2)ccc1Cl,-71.4% (active),4.39% (active),10.7%,9.09% (active),-7.18% (active),-36.5% (active),4.94% (active),-45.5% (active),-94.8% (active),29.4%,5.11% (active),12.6%,-24.8% (active),21.9%,27.5%,1.37% (active),16.2%,37.9%,14.6%,9.2% (active)
COC(=O)c1ccc(NC2=C/C(=N/S(=O)(=O)c3ccc(C(=O)O)cc3)c3ccccc3C2=O)cc1,61.7%,112%,172%,88.6%,2.7% (active),16.6%,-35.6% (active),-24.1% (active),-65% (active),-32.6% (active),4.1% (active),88.3%,-71.3% (active),-1.04% (active),156%,-11.2% (active),20.4%,119%,4.48% (active),-15% (active)
NS(=O)(=O)c1ccc(Nc2nc(N/N=C/c3ccc(Cl)cc3)nc(Nc3ccccc3)n2)cc1,76.4%,34.2%,94.3%,81.8%,54.6%,51.7%,69.1%,74.9%,60.4%,75.3%,81.7%,76.6%,81.6%,82.1%,103%,90.1%,62.1%,76.3%,19.4%,1.53% (active)
N#Cc1cccc(/C(N)=N/C(N)=N/c2nc3ccccc3s2)c1,31.9%,11.3%,22.2%,27.3%,27.7%,17.7%,41.5%,34.5%,46.2%,65.4%,40.4%,43.3%,34.9%,44.2%,81.3%,48.3%,34%,-4.3% (active),6.56% (active),27.7%
COc1ccc(-c2nc3ccc(-c4nnc(SCC(=O)Nc5ccc(C(=O)/C=C/c6ccc(Cl)cc6)cc5)o4)cc3[nH]2)cc1,86.1%,104%,94.7%,108%,94.3%,94.9%,98.9%,94%,-29.9% (active),101%,111%,99.7%,88.3%,85.3%,120%,97.7%,97.2%,84.3%,96%,88.3%

# Source: PubChem BioAssay (NCI)
